High-throughput results: PubChem, National Center for Advancing Translational Sciences (NCATS)
Rows were chosen to be rich in hits. Some 12% of all compounds tested hit in one or more screens of this group.
HP1b binding inh = HTS for Inhibitors of HP1-beta Chromodomain Interactions with Methylated Histone Tails; Chromobox protein homolog 1 (Homo sapiens), P83916; AlphaScreen HP1-beta / biotin-H3K9me3 peptide binding; Potency, µM (highest dose often 114 µM), usual class: inhibitors; hit rate 0.56% among 390,000; AID 540317, 2011; note: nearly all actives have a fitted effect of over 70% in size
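Compound inhibition of the preformed complex between 50 nM HP1-beta and 50 nM biotinylated H3K9me3 peptide was read by AlphaScreen. Buffer was PBS pH 7.4 with 0.01% Tween-20. Incubations ran 30 min at room temperature, with 10 ug/mL donor/acceptor beads.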
Sfp inh = qHTS Assay for Inhibitors of Bacillus subtilis Sfp phosphopantetheinyl transferase (PPTase); 4'-phosphopantetheinyl transferase ffp (Bacillus subtilis), Q9F4F7; Biochemical Sfp PPTase activity, qHTS; Potency, µM, usual class: inhibitors; hit rate 3.5% among 310,000;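 note: the enzyme is Sfp with the accession as filed and its product quenches rhodamine fluorescence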
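Step 1, compound plus 15 nM Sfp-PPTase, 15 min, room temperature. Step 2, add rhodamine-CoA (5 uM) and BHQ-2-YbbR (12.5 uM). Step 3, read 525/598 nm fluorescence at 0 and 30 min.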
JMJD2A Tudor = qHTS Assay for Inhibitors of JMJD2A-Tudor Domain | AlphaScreen JMJD2A-Tudor / H3K4me3 peptide binding | hit rate 4.4% among 390,000 | Lysine-specific demethylase 4A (Homo sapiens), O75164 | Potency, µM (highest dose often 114 µM), hits mostly inhibitors; note: nearly all actives have a fitted effect of over 50% in size
G9a inh = qHTS Assay for Inhibitors of Histone Lysine Methyltransferase G9a; Histone-lysine N-methyltransferase EHMT2 (Homo sapiens), Q96KQ7; G9a H3K9 monomethylation, AlphaScreen, 2 h; Potency, µM (doses to about 102 µM), actives largely listed as inhibitors; hit rate 8.8% among 350,000; note: nearly all actives have a fitted effect of over 75% in size
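Enzyme 20 nM + cpd, 15 min RT; add b-H3K9 pep 500 nM / SAM 20 uM; 2 h RT; anti-H3K9me1 Ab 0.5 ug/mL + SA donor / anti-rabbit acceptor beads 20 ug/mL each, 10 min; AlphaScreen read.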
BAZ2B inh = qHTS Assay for Inhibitors of BAZ2B | AlphaScreen BAZ2B-H3K14Ac peptide displacement | Potency, µM (titrated, usually from 114 µM), hits mostly inhibitors | hit rate 4.4% among 360,000; note: nearly all actives have a fitted effect of over 60% in size
Target sequence (Q9UIF8 whole entry, looked up): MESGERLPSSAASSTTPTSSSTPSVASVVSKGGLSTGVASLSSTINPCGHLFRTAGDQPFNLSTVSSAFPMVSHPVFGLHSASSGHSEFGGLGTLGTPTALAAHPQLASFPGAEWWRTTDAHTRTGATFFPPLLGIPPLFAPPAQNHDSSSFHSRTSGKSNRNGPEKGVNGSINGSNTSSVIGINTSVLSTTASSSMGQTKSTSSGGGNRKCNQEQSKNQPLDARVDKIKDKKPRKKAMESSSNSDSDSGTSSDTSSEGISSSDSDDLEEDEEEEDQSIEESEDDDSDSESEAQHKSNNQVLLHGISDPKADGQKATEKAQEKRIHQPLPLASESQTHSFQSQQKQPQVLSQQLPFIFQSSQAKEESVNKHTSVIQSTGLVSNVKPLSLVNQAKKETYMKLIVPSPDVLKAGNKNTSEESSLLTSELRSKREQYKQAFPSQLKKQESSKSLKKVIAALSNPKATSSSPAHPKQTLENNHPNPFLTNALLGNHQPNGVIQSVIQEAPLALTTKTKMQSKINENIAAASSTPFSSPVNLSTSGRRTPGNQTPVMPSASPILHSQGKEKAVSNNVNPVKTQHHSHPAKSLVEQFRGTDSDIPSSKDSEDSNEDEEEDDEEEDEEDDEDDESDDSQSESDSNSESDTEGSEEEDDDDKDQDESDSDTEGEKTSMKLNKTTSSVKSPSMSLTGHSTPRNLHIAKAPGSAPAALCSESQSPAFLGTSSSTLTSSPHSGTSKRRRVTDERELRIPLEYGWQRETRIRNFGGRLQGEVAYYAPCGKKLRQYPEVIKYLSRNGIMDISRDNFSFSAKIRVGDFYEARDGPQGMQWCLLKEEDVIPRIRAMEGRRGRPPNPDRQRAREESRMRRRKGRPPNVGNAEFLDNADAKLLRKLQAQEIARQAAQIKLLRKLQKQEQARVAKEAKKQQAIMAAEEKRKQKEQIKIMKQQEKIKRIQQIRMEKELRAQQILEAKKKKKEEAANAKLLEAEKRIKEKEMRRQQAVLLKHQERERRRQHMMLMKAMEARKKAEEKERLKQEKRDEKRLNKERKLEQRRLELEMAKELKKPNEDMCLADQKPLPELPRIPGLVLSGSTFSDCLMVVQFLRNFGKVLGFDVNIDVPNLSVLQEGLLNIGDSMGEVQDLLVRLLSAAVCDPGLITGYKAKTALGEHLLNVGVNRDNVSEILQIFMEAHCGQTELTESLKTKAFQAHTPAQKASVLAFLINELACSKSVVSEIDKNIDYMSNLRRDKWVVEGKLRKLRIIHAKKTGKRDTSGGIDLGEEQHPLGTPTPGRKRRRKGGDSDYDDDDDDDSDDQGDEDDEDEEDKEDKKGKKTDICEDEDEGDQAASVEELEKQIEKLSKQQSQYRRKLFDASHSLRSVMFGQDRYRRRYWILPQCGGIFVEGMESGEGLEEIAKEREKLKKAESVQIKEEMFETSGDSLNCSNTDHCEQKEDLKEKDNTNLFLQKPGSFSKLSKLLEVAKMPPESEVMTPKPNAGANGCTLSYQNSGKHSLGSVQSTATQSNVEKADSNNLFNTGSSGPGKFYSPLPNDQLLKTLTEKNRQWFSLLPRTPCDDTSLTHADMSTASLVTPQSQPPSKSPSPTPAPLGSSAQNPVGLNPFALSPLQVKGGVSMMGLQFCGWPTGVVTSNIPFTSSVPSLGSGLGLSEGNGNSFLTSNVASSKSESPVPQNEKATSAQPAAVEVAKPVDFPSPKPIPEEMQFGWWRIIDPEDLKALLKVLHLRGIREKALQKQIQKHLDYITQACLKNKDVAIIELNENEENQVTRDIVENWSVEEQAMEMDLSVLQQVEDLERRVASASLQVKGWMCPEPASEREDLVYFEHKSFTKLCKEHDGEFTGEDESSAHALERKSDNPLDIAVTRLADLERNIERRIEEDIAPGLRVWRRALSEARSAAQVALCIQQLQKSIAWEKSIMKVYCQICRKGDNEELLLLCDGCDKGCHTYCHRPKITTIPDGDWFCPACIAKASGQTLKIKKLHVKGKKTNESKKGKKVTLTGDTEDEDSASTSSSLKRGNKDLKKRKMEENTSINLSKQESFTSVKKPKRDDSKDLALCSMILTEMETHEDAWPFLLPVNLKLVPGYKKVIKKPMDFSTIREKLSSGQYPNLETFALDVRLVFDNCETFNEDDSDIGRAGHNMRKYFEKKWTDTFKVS
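Protein-peptide AlphaScreen: BAZ2B 50 nM, b-H3K14Ac 50 nM, 1x PBS pH 7.4 + 0.01% Tween-20. Preincubation 30 min RT; cpd 30 min RT (top 110 uM); beads 20 min RT, light-protected.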
PLK1 PBD block = qHTS for Inhibitors of PLK1-PDB (polo-like kinase 1 - polo-box domain): Primary Screen; Serine/threonine-protein kinase PLK1 (Homo sapiens), P53350; Plk1 PBD binding of FITC phosphopeptide, fluorescence polarization; Potency, µM, actives largely listed as inhibitors; hit rate 2.8% among 360,000; note: series mostly up to about 57 µM; nearly all actives have a fitted effect of over 65% in size
Each line names hits and unclear results; the compound was inactive in the other large screens. Calls come from the whole dose curve; as a rule, active = well fitted curve in the direction sought with a large enough effect; inconclusive = small, poorly fitted or top-dose-only effect, or another doubt; inactive = no such curve, though single readings can be large; an effect the other way counts as inactive or inconclusive.

CC1(C)CC(=O)C(C=NCC2CCN(C(=S)Nc3cccc(Cl)c3)CC2)=C(O)C1	none
COc1ccccc1C(=O)Nc1ccc(N2CCCCC2)cc1	HP1b binding inh inconclusive, JMJD2A Tudor 56.2µM, G9a inh 50.1µM, BAZ2B inh inconclusive
[O-]/C(=C(\C(=S)Nc1cccc2ccccc12)[n+]1ccccc1)c1ccc2c(c1)OCCO2	Sfp inh 45µM, JMJD2A Tudor inconclusive, G9a inh 8.9µM, BAZ2B inh 56µM, PLK1 PBD block inconclusive
Cc1ccc(S(=O)(=O)N2CCCCC2)cc1NC(=O)COC(=O)C1(C)CC1(Cl)Cl (centres undefined)	none (no result: Sfp inh)
Cc1cccc(C)c1NC(=O)CN1C(=O)c2ccccc2Sc2ncccc21	none (no result: Sfp inh, PLK1 PBD block)
COc1ccc2c(c1)CC/C(=C\C=C\c1ccccc1OC)C2=O	Sfp inh 25µM, G9a inh 7.9µM
CCCn1c(N)c(N(CCOC)C(=O)c2ccc(N3CCCC3=O)cc2)c(=O)[nH]c1=O	G9a inh 56µM (no result: Sfp inh)
O=C1CC(c2ccccc2O)Oc2ccc(O)cc21 (centres undefined)	none (no result: HP1b binding inh, JMJD2A Tudor, G9a inh, BAZ2B inh, PLK1 PBD block)
CN(C)C(=O)CCSc1nnc(-c2ccco2)o1	none
COc1ccc(CNC(=O)Nc2cccs2)cc1OC	Sfp inh 25µM, G9a inh 13µM, PLK1 PBD block inconclusive
CCCCC[C@H]1CN(CCc2ccccc2)C(=O)[C@@H]1CC(=O)NCc1ccc(OC)cc1	G9a inh 44.7µM
O=C1/C(=C/c2cccnc2)Oc2cc(OS(=O)(=O)c3ccc(F)cc3)ccc21	JMJD2A Tudor 40µM
CCOc1ccc(N2C(=O)/C(=C/c3ccco3)N(C)C2=S)cc1	Sfp inh 40µM, G9a inh 10µM
CCOc1ccc(NC(=O)C2CCN(S(=O)(=O)c3ccc4c(c3)CC(C)N4C(C)=O)CC2)cc1 (centres undefined)	none
Cc1[nH]n(-c2ccccc2)c(=O)c1/C=N/O	JMJD2A Tudor 79µM, BAZ2B inh 50µM (no result: G9a inh)
COc1cc2[nH]c(=S)nc(NCc3cccnc3)c2cc1OC	G9a inh 44.7µM
CCc1nc2ccc(C(=O)N(C)Cc3ccco3)cn2c1N(C)Cc1ccc(OC)cc1	none (no result: HP1b binding inh, Sfp inh, JMJD2A Tudor, G9a inh, BAZ2B inh)
CCOC(=O)C1CCN(C(c2cc3ccc(C)cc3[nH]c2=O)c2nnnn2C2CCCCC2)CC1 (centres undefined)	Sfp inh 35µM, G9a inh 22µM
COC(=O)[C@@]1(Cc2ccccc2)[C@H]2c3cc(C(=O)N4CCCC4)n(Cc4cccc5ccccc45)c3C[C@H]2CN1C(=O)c1ccccc1	none (no result: HP1b binding inh, JMJD2A Tudor, G9a inh, BAZ2B inh, PLK1 PBD block)
CC12CCC(C)(c3nc4ccccc4nc31)C2(C)C	JMJD2A Tudor inconclusive, PLK1 PBD block 30µM
O=C(COc1ccc([N+](=O)[O-])cc1)Nc1nnc(-c2cccnc2)s1	JMJD2A Tudor inconclusive, G9a inh inconclusive, BAZ2B inh inconclusive
O=c1cnnc(N/N=C/C2CC=CCC2)[nH]1 (centres undefined)	Sfp inh 45µM, JMJD2A Tudor 32µM, BAZ2B inh 8.9µM
CN(C1CCCCC1)S(=O)(=O)Cc1ccccc1	Sfp inh inconclusive, G9a inh 32µM, PLK1 PBD block inconclusive
CNC(=O)C(=O)NCC1OCCN1S(=O)(=O)c1ccc(OC)c(OC)c1 (centres undefined)	none
Cc1nc(N[C@@H](Cc2c[nH]c3ccccc23)C(=O)O)c2oc3ccccc3c2n1	G9a inh 5.6µM, BAZ2B inh 56µM
CCOC(=O)C(CC)n1cnc2c(nnn2-c2ccc(F)cc2)c1=O (centres undefined)	none
COc1ccc(N(CC(=O)Nc2ccccc2C)S(=O)(=O)c2ccccc2[N+](=O)[O-])c(OC)c1	HP1b binding inh inconclusive, JMJD2A Tudor inconclusive, PLK1 PBD block 7.5µM
CCOc1ccccc1Nc1nc(N)nc(CSc2nccc(C)n2)n1	none
OCCNCCCCOc1cccc(Br)c1	none
CCCCCSc1nnc(-c2cc(Br)ccc2N)c(=O)[nH]1	G9a inh 45µM
COc1ccc(S(=O)(=O)Nc2ccc3c(c2)n(C)c(=O)n3C)cc1OC	BAZ2B inh inconclusive
C[n+]1cnc(-c2ccccc2)cc1-c1ccccc1	HP1b binding inh inconclusive, JMJD2A Tudor 22µM, G9a inh inconclusive, PLK1 PBD block inconclusive
O=C(Nc1ccccc1)c1ccc(N2CCN(c3ccccc3)CC2)c(S(=O)(=O)N2CCOCC2)c1	BAZ2B inh 79µM
CCc1nn(CC(=O)NCCCN2CCOCC2)c(=O)c2cc3sccc3n12	none
CC(=O)C[C@H](O)CC(=O)[C@H]1OC(=O)CCCCCCCCc2ccccc21	none (no result: Sfp inh, G9a inh, BAZ2B inh)
Nc1c(C(=O)Nc2ccccc2)sc2nc3c(cc12)CN(Cc1ccccc1)CC3	G9a inh inconclusive (no result: Sfp inh, PLK1 PBD block)
O=c1c2ccccc2nc2c3ccccc3c(NCc3ccccn3)nn12	JMJD2A Tudor inconclusive, G9a inh 32µM, BAZ2B inh 50µM
COc1cc(C(=S)N2CCN(C(c3ccccc3)c3ccccc3)CC2)cc(OC)c1O	HP1b binding inh inconclusive, Sfp inh 16µM, JMJD2A Tudor 56µM, G9a inh 7.9µM, BAZ2B inh 40µM, PLK1 PBD block 13µM
Cc1nn(-c2ncc(C(F)(F)F)cc2Cl)c(=O)n1-c1c(F)cccc1F	G9a inh 79µM
CSc1nc2sc3c(c2c(=O)n1C)CCC3	none (no result: G9a inh)
Cc1ccc(-c2csc(/C(C#N)=C(\O)CN3CCN(C(=O)c4ccco4)CC3)n2)cc1	JMJD2A Tudor 79.4µM, BAZ2B inh inconclusive
O=C(O)c1cccc(NC(=O)c2ccc3c(c2)C(=O)N(c2cccc([N+](=O)[O-])c2)C3=O)c1	none
O=C(NC1CCCCC1)C(c1cccs1)N(CCCN1CCOCC1)C(=O)c1ccc(-c2ccccc2)[nH]1 (centres undefined)	HP1b binding inh inconclusive, Sfp inh inconclusive, JMJD2A Tudor inconclusive, BAZ2B inh 50µM (no result: G9a inh)
CCOc1ccc2nc(SCC(=O)N(C)C3CCS(=O)(=O)C3)[nH]c2c1 (centres undefined)	G9a inh 40µM
C=CCn1c(SCCC)nc2ccccc2c1=O	none (no result: Sfp inh, G9a inh, BAZ2B inh, PLK1 PBD block)
CCOC(=O)c1[nH]c(C)c(C(=O)N2CCN(c3ccc(F)cc3)CC2)c1C	G9a inh inconclusive
O=C1c2nccnc2C(=O)N1c1ccc(C(F)(F)F)cc1	G9a inh 50µM
Cc1ccc(N(C(=O)c2csnn2)C(C(=O)NC2CCCC2)c2ccccn2)c(C)c1 (centres undefined)	none
Cc1nc2ccccc2nc(C)c1=NOCc1ccccc1Cl	none
